± gives the standard deviation.
system: MILI (PIWIL2) piRISC loaded with piRNA #1 (26 nt); experiment: pre-steady-state target cleavage rate (min^-1); guide: piRNA #1 5'p-UGAGGUAGUAGGUUGUAUAGUAUCCA; MIWI and MILI are mouse PIWI proteins and EfPiwi is from a freshwater sponge; tags in brackets are library labels; higher = faster piRNA-guided slicing of the target; details: auxiliary factor: 500 nM mouse GTSF1
Procedure, shortened: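 In HEPES–potassium acetate buffer at 33 °C, […] transcribed, DNA-blocked target RNA library was mixed with 1 nM active affinity-purified piRISC carrying one synthetic guide, with or without 500 nM GTSF1 partner protein, for 0–8 or 0–960 min. Uncleaved targets were sequenced and normalised to depth and to weakly complementary targets; three trials were pooled and k3 was capped at 0.0001 min^-1. The pre-steady-state cleavage rate followed from a burst-and-steady-state fit.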
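Note: 1 nM active piRISC with 0.1 nM target library at 33 °C single turnover.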

| Sequence | pre-steady-state target cleavage rate |
| --- | --- |
| GGAGACCUAUGAUAACAACCUACCACCUCA | 0.00342 ± 0.0032 |
| GGAGACCAUUCUAUAGAACCUACUACCUCA | 0.116 ± 0.015 |
| GGAGACCUAUGAUAACAACCUAAUACCUCA | 0.00414 ± 0.0023 |
| GGAGACCUAAGUAUACAACCAACUACCUCA | 0.00465 ± 0.0039 |
| GGAGACCAUACUAUACAACCUACUACCUCCA | 0.137 ± 0.018 |
| GGAGACCAUACUAAACAACCUACUACCUGA | 0.13 ± 0.018 |
| GGAGACCUAUGAUAUGUUCCUACUACCUCA [g2:g12:cont:t1A] | < 0.0001 |
| GGAGACCUAUGAAUACAACCUACUACCAUCA | 0.00646 ± 0.0026 |
| GGAGACCUAACUAUCAACCUACUACCUCA | 0.0603 ± 0.014 |
| GGAGACCUAUGUAUACAACCUACUUCCACA | 0.0135 ± 0.0034 |
| GGAGACCUAUGAAUACAACGUACUACCUGA | 0.00311 ± 0.0023 |
| GGAGUGGAUACUAUACAACCUACUGCCUCA | 0.102 ± 0.0082 |
| GGAGACCUAUGAAAACAACCUACUUCCUCA | 0.00368 ± 0.002 |
| GGAGACCUUACAUAACAACCUACUACCUCA | 0.013 ± 0.0048 |
| GGAGACCUAUGAAUACUACCUACUACCACA | 0.00343 ± 0.0025 |
| GGAGACCUUACUAUACAUCCUACUAGCUCA | 0.2 ± 0.024 |
| GGAGUGGAUAGUAUUCAACCUACUACCUCA | 0.106 ± 0.011 |
| GGAGACCUAUGUAUACAACCUACAACCUCA | 0.0609 ± 0.0082 |
| GGAGACCUAUCUAUAGAACGUACUACCUCA | 0.00596 ± 0.0017 |
| GGAGACCUAUCUUUACAACCUACUACCACA | 0.105 ± 0.016 |

| Sequence | pre-steady-state target cleavage rate |
| --- | --- |
| GGAGACCUAUGUAUACAACCUUCAACCUCA | 0.00276 ± 0.0024 |
| GGAGACCUAUGUAUAACAACCUACUACCUCA | 0.0151 ± 0.0041 |
| GGAGACCUAUCUAUACAACCUACUAGCUGA | 0.00493 ± 0.0036 |
| GGAGACCUAUGAUUACAACCUACCUACCUCA | 0.00646 ± 0.0028 |
| GGAGACCAUACUUAUCAACCUACUACCUCA | 0.102 ± 0.02 |
| GGAGACCUAUGUAUACAACCUACUACCGCA | 0.085 ± 0.015 |
| GGAGACCUAUGUAUUGAACCUACUACCUCA | 0.00285 ± 0.0015 |
| GGAGACCUAUGAUAUGUUCCUACUAGCUCA | < 0.0001 |
| GGAGACCUAUCUAUACAAGCAACUACCUCA | 0.00953 ± 0.0029 |
| GGAGACCUAUCUAUAGAACCUACUACCUGA | 0.00618 ± 0.0029 |
| GGAGACCUAAGUAUACAACCUACUACGUCA | 0.0129 ± 0.0032 |
| GGAGAGCAUACUAUACUACCUACUACCUCA | 0.195 ± 0.016 |
| GGAGACCUAUGAAUACAUCCUACUACGUCA | 0.00336 ± 0.0019 |
| GGAGACCUUACUAAUGAACCUACUACCUCA | 0.00805 ± 0.0017 |
| GGAGACCUAUCUAUACAACCUUCUACCACA | 0.00592 ± 0.0023 |
| GGAGACCUAUGAAUACAACCUACUAGCUCA | 0.00444 ± 0.0022 |
| GGAGACCAUACUAUUCAUCCUACUACCUCA | 0.271 ± 0.019 |
| GGAGACCUAACUAUAGAACCUACUACCUGA | 0.0124 ± 0.008 |
| GGAGACGAUACUAUACAGCCUACUACCUCA | 0.16 ± 0.015 |
| GGAGACCUAUGAAAACAACCUACAACCUCA | 0.00529 ± 0.0026 |

— the supplement of paper PMC10338343
